# NPR2 activator: GC-B (human) receptor activation | activation, % at 10 µM | HEK293-GC-B cells, CNP EC30, cGMP TR-FRET; 0% at EC30 CNP, 100% saturating CNP | AID 1920062 | 370,000 compounds, 0.11% hits;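 active means activation at 10 µM reaching about 35% in either raw or pattern-adjusted values, limit read from the data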
# GC-A act: GC-A (human) enzyme activation; P16066; HEK293 GC-A cells, cGMP TR-FRET, EC30 ANP; 0% at EC30 ANP, 100% saturating ANP; activation, % at 10 µM; 370,000 compounds, 0.14% hits; AID 1671463; in the data active means activation above about 40%
# Target sequence (P16066 whole entry, looked up): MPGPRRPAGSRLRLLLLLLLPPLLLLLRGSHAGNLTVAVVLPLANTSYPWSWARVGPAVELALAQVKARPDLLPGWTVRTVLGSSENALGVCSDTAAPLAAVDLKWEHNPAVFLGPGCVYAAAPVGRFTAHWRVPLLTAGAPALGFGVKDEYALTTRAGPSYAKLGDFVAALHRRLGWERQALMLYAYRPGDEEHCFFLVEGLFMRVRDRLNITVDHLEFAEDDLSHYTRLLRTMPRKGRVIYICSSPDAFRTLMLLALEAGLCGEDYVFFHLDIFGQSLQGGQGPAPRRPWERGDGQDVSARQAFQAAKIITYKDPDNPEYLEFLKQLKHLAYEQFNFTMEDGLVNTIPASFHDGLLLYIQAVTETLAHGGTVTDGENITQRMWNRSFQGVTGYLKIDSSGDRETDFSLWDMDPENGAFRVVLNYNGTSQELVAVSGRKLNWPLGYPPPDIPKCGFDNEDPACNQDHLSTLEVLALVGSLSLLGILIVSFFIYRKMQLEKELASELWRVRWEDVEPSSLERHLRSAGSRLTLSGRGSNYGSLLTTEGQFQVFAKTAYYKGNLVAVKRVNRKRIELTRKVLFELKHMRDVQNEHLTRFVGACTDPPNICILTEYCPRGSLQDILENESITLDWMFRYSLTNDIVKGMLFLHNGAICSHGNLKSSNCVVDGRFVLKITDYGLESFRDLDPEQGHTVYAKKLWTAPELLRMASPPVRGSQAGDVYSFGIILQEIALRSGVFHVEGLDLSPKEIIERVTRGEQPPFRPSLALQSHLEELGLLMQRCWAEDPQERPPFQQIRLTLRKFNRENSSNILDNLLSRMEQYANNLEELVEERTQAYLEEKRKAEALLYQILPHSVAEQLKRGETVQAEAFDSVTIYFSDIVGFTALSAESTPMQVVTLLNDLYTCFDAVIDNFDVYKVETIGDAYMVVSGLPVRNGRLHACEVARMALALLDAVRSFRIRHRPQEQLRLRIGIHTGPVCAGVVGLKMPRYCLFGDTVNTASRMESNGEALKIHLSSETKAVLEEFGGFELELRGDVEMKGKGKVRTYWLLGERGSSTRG
# FAS TE block: inhibitors of human fatty acid synthase thioesterase domain; recombinant FAS-TE, OMFH fluorogenic substrate, fluorescence endpoint; inhibition, % at 15 µM; 360,000 compounds, 0.67% hits; AID 602261;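 active means compounds whose normalised, plate-corrected inhibition of enzyme fluorescence in the single-dose primary screen is 50% or more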;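 further: 0% = DMSO with enzyme and 100% = substrate without enzyme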
# aDG glyco up: alpha-DG glycosylation activation; activation, % at 10 µM; AID 624168; Pro5-aDG cells, alpha-DG glycosylation AlphaScreen (IIH6); 0% Pro5, 100% B10-LARGE cell signal; 360,000 compounds, 0.22% hits;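 active means activation of at least 8% versus controls, or a plate z-score of at least 8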;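 further: Pro5 are CHO cells carrying HIG-tagged alpha-DG that lacks glycosylation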
# FAS-TE inh conf: FAS thioesterase (human) inhibition, confirmation | inhibition, % at 15 µM | recombinant FAS-TE, OMFH fluorogenic substrate, fluorescence | AID 624325 | shares compounds with FAS TE block | 2,300 compounds, 45% hits;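 active means compounds inhibiting the enzyme by at least 50% at 15 µM in any one of the replicates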;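 further: 0% = enzyme with DMSO only and 100% = wells lacking enzyme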
# * hit, by the source's call; / = not tested or not shown. A selection: hits, their analogues and other compounds. The true share with any hit is near 1.1%.
SMILES,NPR2 activator,GC-A act,FAS TE block,aDG glyco up,FAS-TE inh conf
O=C(COC(=O)c1cc([N+](=O)[O-])ccc1N1CCOCC1)Nc1ccccc1OC(F)F,31,22,74*,0,79*
Cc1cccn2c(=O)nc(SCC(=O)N3N=C(c4cccs4)CC3c3ccc(F)cc3)nc12 (stereo not drawn),-1,1,54*,0,41
O=C(CC(=O)N/N=C\c1ccc([N+](=O)[O-])cc1)NCCc1ccccc1,-2,-4,52*,0,50*
Fc1c(F)c(F)c(N/N=C/c2c[nH]c3ccccc23)c(F)c1F,-9,3,51*,2,58*
Cc1cccc(N2C(=O)N3[C@H](c4ccc(Br)cc4)[C@@H]4C(=O)N(C(C)(C)C)C(=O)[C@@H]4[C@]3(C)C2=O)c1,2,0,13,0,/
Cc1nnc(SC(C(=O)Nc2ccc(Cl)c([N+](=O)[O-])c2)c2ccccc2)[nH]c1=O (stereo not drawn),-2,2,52*,0,53*
COc1ccc2c(c1)OC[C@H]1[C@H]2N2C(=O)c3cc(Cl)ccc3NC(=O)[C@@]2(C)[C@H]1c1ccccc1,/,/,67*,0,17
O=C(NC1CCCCN(Cc2cccc(Cl)c2)C1=O)c1cccc(F)c1 (stereo not drawn),1,1,/,/,/
CCOC(=O)CN(C(=O)COc1nc(-c2ccccc2)cc(C)c1C#N)c1ccccc1,-10,-19,59*,0,30
CC(C)c1ccccc1NC(=O)COC(=O)c1cc([N+](=O)[O-])ccc1N1CCOCC1,-2,2,74*,0,65*
COc1ccc(-c2csc(NC(=O)c3ccccc3NS(=O)(=O)c3ccc(C)cc3)n2)cc1,1,-2,56*,0,49*
COC(=O)C1CN(CCc2ccccc2)CCS(=O)(=O)N1Cc1ccc(Cl)cc1 (stereo not drawn),-7,-1,/,/,/
N=c1c2c(-c3ccccc3)c(-c3ccccc3)n(CCc3ccccc3)c2ncn1C1CCC(O)CC1 (stereo not drawn),-25,-30,/,/,/
O=C1OCCN1C(=O)[C@H]1[C@H](c2ccc(Cl)cc2)C(c2ccccc2)=NN1c1ccccc1,-1,-9,50,0,/
CCN(CC)c1ccc(C=Nn2c(-c3cc(C)[nH]n3)n[nH]c2=S)cc1,-3,-3,/,/,/
Cc1ccccc1/C=N/N=C1/NC(=O)CCS1,-2,20,-8,0,/
CN1C(=O)/C(=C/c2cc(N=Nc3ccccc3)ccc2O)SC1=S,-12,-2,58*,0,14
O=C1OCCN1C(=O)[C@H]1[C@H](c2ccc(Cl)cc2)C(c2ccc(F)cc2)=NN1c1ccccc1,1,-12,74*,0,32
Cc1ccc2c(c1)C(CS(=O)(=O)NCCc1ccccc1)NC2 (stereo not drawn),0,0,/,/,/
COc1ccc2c(c1)C(=O)N1[C@H]3c4cc(Cl)ccc4OC[C@@H]3[C@H](c3ccccc3)[C@]1(C)C(=O)N2,-7,0,64*,-1,45*
O=S1(=O)c2c(NCc3ccco3)cccc2Oc2ccccc2CN1Cc1cn(Cc2ccc(Cl)cc2)nn1,2,1,/,/,/
CS(=O)(=O)c1ccc(-c2csc(-c3cccnc3)n2)cc1,5,-2,58*,0,50*
Cc1cccc(NC(=O)CNC(=O)[C@@H](Cc2ccccc2)NC(=O)[C@H]2O[C@@H](n3ccc(=O)[nH]c3=O)[C@H](O)[C@@H]2O)c1C,8,2,/,/,/
Cc1ccc([N+](=O)[O-])cc1NC(=O)CCc1ccccc1,1,2,50*,0,52*
CC(C)(C)C(=O)N1CCN(c2ccc([N+](=O)[O-])c(-n3nc(-c4ccccc4)c4ccccc4c3=O)c2)CC1,0,3,74*,-1,9
SMILES,NPR2 activator,GC-A act,FAS TE block,aDG glyco up,FAS-TE inh conf
CCN1C(=O)N/C(=C/c2ccc(C)o2)C1=O,-3,6,-2,0,/
CCCCNC(=O)C[C@H]1C[C@@]2(C(=O)OC)C(=C[C@H](C(C)(C)C)O[C@@H]2C)N(Cc2ccco2)C1=O,-28,-28,/,/,/
O=C(CC1C[C@H](C(=O)N2CCOCC2)[C@@]2(CCC3CCCC3)c3[nH]c4ccccc4c3CCN2C1=O)NCCc1ccccn1 (stereo partly drawn),-17,-20,80*,0,91*
CCCC1CCC2(CCC(=O)N2CCO)CC1 (stereo not drawn),0,4,/,/,/
COC(=O)[C@@]1(Cc2ccc(F)cc2)[C@H]2c3cc(C(=O)N(C)C)n(CCc4ccc(OC)c(Br)c4)c3C[C@H]2CN1C(=O)c1ccccc1,-9,-10,81*,2,1
COCCCN1C(=O)[C@H](CC(=O)N2CCCC2)[C@]2(C(=O)OC)CCCCC=C12,2,0,/,/,/
COC(=O)[C@@H]1N=C(c2ccc(OC)cc2)O[C@]12C(=O)N(Cc1cn(Cc3ccccc3)nn1)c1cccc(Cl)c12,7,-3,/,/,/
Nn1c(SCC(=O)Nc2ccc(OCc3ccccc3)cc2)nnc1-c1cc(-c2ccc(Cl)cc2)n[nH]1,-3,0,/,/,/
CN(C)S(=O)(=O)c1ccc(N2CCCC2)c(C(=O)Nc2nc3ccc(F)cc3s2)c1,6,8,71*,0,22
O=C(NCc1ccccc1)[C@@H]1CCCN1C(=O)[C@H]1CCCN1C(=O)c1cccc(F)c1,-3,-1,/,/,/
CC(C)(C)OC(=O)N[C@@H](CCCCNC(=O)OCc1ccccc1)c1nnc([C@H](CCCCNC(=O)OCc2ccccc2)NC(=O)OC(C)(C)C)o1,/,/,66*,0,27
CCn1c(SCC(=O)NCc2ccccc2)nc2ccccc2c1=O,-5,-3,0,0,/
C=CCn1c(=N)c(S(=O)(=O)c2ccc(C)c(C)c2)cc2c(=O)n3ccccc3nc21,0,5,54*,0,-14
O=[N+]([O-])c1cc(-c2nnc(Nc3ccccc3)c3ccccc23)ccc1N1CCOCC1,26,22,63*,2,15
COc1ccc(S(=O)(=O)N2CCCc3nc(-c4ccccc4)ccc32)cc1,1,-2,/,/,/
O=C1OCCN1C(=O)[C@H]1[C@H](c2ccc(F)cc2)C(c2ccccc2)=NN1c1ccccc1,-8,-4,31,0,/
CC(=O)N1CCCN(C(=O)C2CCN(c3ncnc4c3sc3cccc(F)c34)CC2)CC1,-1,1,/,/,/
CC(C)OC(=O)[C@H]1[C@H](c2ccc(Cl)cc2)[C@@](C#N)(C(N)=O)[C@@H]2C=CC(C(N)=O)=CN21,/,/,59*,0,59*
CC[C@@]12C(=O)N(c3cccc(Br)c3)C(=O)N1[C@H](c1ccc(F)cc1)[C@@H]1C(=O)N(C3CCCCC3)C(=O)[C@@H]12,-10,-7,52*,0,24
